{"source": "PubChem BioAssay (NCATS)", "note": "Records with an inconclusive call do not appear. Activity calls are given as the source filed them. Calls follow the shape of the dose curve; as a rule, active = well fitted inhibition curve with a large enough effect; inconclusive = small, poorly fitted or top-dose-only effect; inactive = flat fitted curve, though single readings scatter. % is scaled to controls: 0 for no effect and ±100 for the full control effect; potency is read from the fitted curve at half-maximal effect.", "data": [{"molecular_target": "Dual specificity protein kinase CLK4 (Homo sapiens) (UniProt Q9HAZ1)", "sequence (Q9HAZ1 whole entry, looked up)": "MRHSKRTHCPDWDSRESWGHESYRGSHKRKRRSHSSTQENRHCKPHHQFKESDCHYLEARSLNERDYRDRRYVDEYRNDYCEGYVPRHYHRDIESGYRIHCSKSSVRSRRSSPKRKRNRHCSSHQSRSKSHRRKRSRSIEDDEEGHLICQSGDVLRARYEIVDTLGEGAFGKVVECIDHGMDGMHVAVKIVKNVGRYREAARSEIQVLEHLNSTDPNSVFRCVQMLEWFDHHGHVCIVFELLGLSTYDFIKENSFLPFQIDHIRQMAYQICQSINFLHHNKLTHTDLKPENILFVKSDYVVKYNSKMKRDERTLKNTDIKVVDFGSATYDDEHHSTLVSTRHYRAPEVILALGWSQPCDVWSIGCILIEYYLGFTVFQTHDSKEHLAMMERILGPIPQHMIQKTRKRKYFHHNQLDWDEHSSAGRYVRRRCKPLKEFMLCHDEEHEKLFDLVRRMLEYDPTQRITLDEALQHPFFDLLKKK", "assay": "qHTS Assay for Inhibitors of CDC-like Kinase 4 (ADP-Glo Assay) (AID 1771); also: nearly all actives have a fitted effect of over 70% in size", "conditions": "recombinant CLK4, ADP-Glo luminescence; series mostly up to 80 µM; activity change, negative = inhibition: at the top concentration", "description": "NIH Molecular Libraries Probe Production Centers Network [MLPCN] NIH Chemical Genomics Center [NCGC] MLPCN Grant: 1R03MH084827-01 Assay Submitter (PI): Tom Misteli NCGC Assay Overview: Clk4 (Invitrogen, cat# PV3839) was assayed using ATP and the RS repeat peptide (AnaSpec cat # 61722) as substrates. In the assay, the ADP levels were detected using Promega ADP-Glo technology wherein the remaining ATP from the kinase reaction is first depleted with an ATPase reagent followed by a reagent that contains and enzyme which converts the ADP produced to ATP as well as Ultra-Glo luciferase and D-luciferin which generates a bioluminescence signal from the ATP. The positive control for the assay was TG003 (Sigma-Aldrich, cat# 300801-52-9) which has been described as an inhibitor of Clk 4[1].\nNCGC Assay Protocol Summary: Two uL/well of substrate-buffer solution (100 uM RS peptide, 1 uM ATP, 1x ADP-Glo Buffer A, 2 mM MgCl2, 0.5 mM EGTA, 2.5 mM DTT, 0.01% Triton X-100, final concentrations) was dispensed into 1536-well plates (Greiner, solid white, medium binding assay plates) with the Aurora Discovery BioRAPTR Flying Reagent Dispenser (FRD; Beckton-Dickenson). Twenty-three nanoliter of compound and control solutions were transferred to the assay plate using a Kalypsys pin-tool followed by 0.5 uL/well Clk4-buffer solution (25 nM Clk4, 1x ADP-Glo Buffer A, 2 mM MgCl2, 0.5 mM EGTA, 2.5 mM DTT, 0.01% Triton X-100 final concentration) dispensing for a total kinase reaction volume of 2.5 uL/ well. After 1 hr of room-temperature incubation, 2.5 uL ADP-Glo reagent was added and incubated at room temperature for 45 min to stop the kinetic reaction and degrade residual ATP. The ADP product was then converted to ATP by adding 5 uL per well of ADP-Glo Reagent II to yield a total assay volume of 10 uL/ well. Luminescence was detected after 30 min room temperature incubation with the Perkin Elmer Viewlux.", "values": [{"smiles": "COc1ccccc1-c1cc(-n2ccnc2)ncn1", "Potency": "6.31 µM (active)"}, {"smiles": "COc1ccc(-n2c(=O)c(-c3cccc(F)c3)nc3cncnc32)cc1", "activity change, negative = inhibition": "-4.66% (inactive)"}, {"smiles": "COc1cccc(Cn2c(=O)c(-c3ccccc3)nc3cncnc32)c1", "activity change, negative = inhibition": "-1.39% (inactive)"}, {"smiles": "COCCn1c(=O)c(-c2cccc(C#N)c2)nc2cnc(Oc3ccc(OC)cc3)nc21", "activity change, negative = inhibition": "-7.59% (inactive)"}, {"smiles": "CN1CCN(c2ncc3nc(-c4cccc(C#N)c4)c(=O)n(CCC#N)c3n2)CC1", "activity change, negative = inhibition": "-18.2% (inactive)"}, {"smiles": "c1csc(CNc2ccnc(-c3ccc4c(c3)OCO4)n2)c1", "Potency": "22.4 µM (active)"}, {"smiles": "c1nc(N2CCOCC2)c2cc(-c3ccoc3)ccc2n1", "Potency": "0.631 µM (active)"}, {"smiles": "COc1ncc2nc(-c3cn(C)c4ccccc34)c(=O)n(C)c2n1", "activity change, negative = inhibition": "-12.2% (inactive)"}, {"smiles": "FC(F)(F)c1ccccc1-c1cncnc1NCCN1CCOCC1", "activity change, negative = inhibition": "4.33% (inactive)"}, {"smiles": "CN1CCN(c2cc(-c3ccccc3Cl)ncn2)CC1", "activity change, negative = inhibition": "-7.78% (inactive)"}, {"smiles": "COc1ccccc1-c1cncnc1N1CCN(C)CC1", "activity change, negative = inhibition": "0.676% (inactive)"}, {"smiles": "COCCn1c(=O)c(C)nc2cnc(N3CCOCC3)nc21", "activity change, negative = inhibition": "2.9% (inactive)"}, {"smiles": "c1ccc(CNc2ncncc2-c2ccc3c(c2)OCO3)cc1", "Potency": "7.08 µM (active)"}, {"smiles": "O=c1c(-c2cccc(Cl)c2)nc2cncnc2n1Cc1ccccc1", "activity change, negative = inhibition": "-13.3% (inactive)"}, {"smiles": "COCCn1c(=O)c(-c2ccc(Cl)cc2)nc2cnc(N(C)C)nc21", "activity change, negative = inhibition": "1.57% (inactive)"}, {"smiles": "CN(C)C(=O)c1ccc(-c2cc(NCc3cccs3)ncn2)cc1", "Potency": "22.4 µM (active)"}, {"smiles": "CN1CCN(c2ccnc(-c3cccnc3)n2)CC1", "Potency": "15.8 µM (active)"}, {"smiles": "COc1ccc(CNc2nc(-c3ccc(N(C)C)cc3)nc3ccccc23)c(OC)c1", "activity change, negative = inhibition": "-9.41% (inactive)"}, {"smiles": "COc1ccccc1-c1nc(N(C)C)c2ccccc2n1", "activity change, negative = inhibition": "-23.4% (inactive)"}, {"smiles": "COc1ccccc1CCn1c(=O)c(-c2cn(C)c3ccccc23)nc2cncnc21", "activity change, negative = inhibition": "-6.55% (inactive)"}, {"smiles": "CCNc1ncc2nc(-c3cccs3)c(=O)n(Cc3cccs3)c2n1", "activity change, negative = inhibition": "-9.9% (inactive)"}, {"smiles": "COCCn1c(=O)c(C)nc2cnc(Nc3cccc(OC)c3)nc21", "Potency": "25.1 µM (active)"}, {"smiles": "CN(C)c1ccc(-c2ccc3ncnc(N(C)Cc4ccco4)c3c2)cc1", "Potency": "7.08 µM (active)"}, {"smiles": "O=c1c(CCc2ccccc2)nc2cnc(N3CCOCC3)nc2n1CCc1ccccc1", "activity change, negative = inhibition": "14.9% (inactive)"}, {"smiles": "FC(F)(F)c1ccccc1-c1nccc(NCCN2CCOCC2)n1", "activity change, negative = inhibition": "-11.3% (inactive)"}, {"smiles": "COc1ccccc1CNc1cc(-c2ccc(C(=O)N(C)C)cc2)ncn1", "Potency": "7.08 µM (active)"}, {"smiles": "CCNc1ncc2nc(-c3cccs3)c(=O)n(CCc3ccccc3)c2n1", "activity change, negative = inhibition": "-6.66% (inactive)"}, {"smiles": "COc1ncc2nc(-c3cn(C)c4ccccc34)c(=O)n(-c3ccccc3)c2n1", "activity change, negative = inhibition": "2.76% (inactive)"}, {"smiles": "Cc1nc2cnc(N(C)C)nc2n(CCc2ccccc2)c1=O", "Potency": "35.5 µM (active)"}, {"smiles": "Cn1cc(-c2nc3cnc(OCc4ccccc4)nc3n(CCC#N)c2=O)c2ccccc21", "activity change, negative = inhibition": "12.1% (inactive)"}, {"smiles": "COc1ccc2[nH]cc(CCNc3nc(-c4ccc(N(C)C)cc4)nc4ccccc34)c2c1", "Potency": "28.2 µM (active)"}, {"smiles": "COc1ccccc1-c1nccc(NCc2ccccc2)n1", "activity change, negative = inhibition": "3.07% (inactive)"}, {"smiles": "Cc1cnc(CNc2ncncc2-c2ccoc2)cn1", "activity change, negative = inhibition": "-20.1% (inactive)"}, {"smiles": "COc1ncc2ncc(=O)n(C3CC3)c2n1", "activity change, negative = inhibition": "-6.87% (inactive)"}, {"smiles": "CN(Cc1ccco1)c1cc(-c2ccccc2C(F)(F)F)ncn1", "activity change, negative = inhibition": "-7.43% (inactive)"}, {"smiles": "COc1ccccc1-c1ccc2ncnc(NCc3cnc(C)cn3)c2c1", "Potency": "17.8 µM (active)"}, {"smiles": "COc1ccc(Oc2ncc3nc(-c4cn(C)c5ccccc45)c(=O)n(C)c3n2)cc1", "activity change, negative = inhibition": "0.598% (inactive)"}, {"smiles": "COc1ncc2nc(C)c(=O)n(-c3ccccc3)c2n1", "activity change, negative = inhibition": "-4.93% (inactive)"}, {"smiles": "Cn1c(=O)c(-c2ccccc2)nc2cnc(OCc3ccccc3)nc21", "activity change, negative = inhibition": "5.82% (inactive)"}, {"smiles": "COc1ncc2ncc(=O)n(CCc3ccccc3)c2n1", "Potency": "14.1 µM (active)"}]}]}
